Source: PubChem BioAssay
A selection: hits, their analogues and other compounds. The true share with any hit is near 9.2%.
JMJD2E inh = blocks human JMJD2E demethylase activity. B2RXH2. JMJD2E catalytic domain, FDH-coupled NADH fluorescence (FDH is formaldehyde dehydrogenase). actives 1.6% (n = 230,000). Potency, µM (titrated, usually from 57.1 µM), for inactives: at the top dose activity change, negative = inhibition, most hits filed as inhibitors. AID 2147;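 note: 0% = wells with enzyme and -100% = buffer wells without enzyme; nearly all actives have a fitted effect of over 50% in size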
HPGD inh = inhibitors of human 15-hydroxyprostaglandin dehydrogenase (HPGD); purified HPGD, NADH fluorescence kinetic, PGE2 substrate; Potency, µM, inactives show at the highest dose activity change, negative = inhibition, most hits filed as inhibitors; actives 4.3% (n = 150,000); note: % is set by controls: 0 for no effect and ±100 for the full control effect
Target sequence (P15428 whole entry, looked up): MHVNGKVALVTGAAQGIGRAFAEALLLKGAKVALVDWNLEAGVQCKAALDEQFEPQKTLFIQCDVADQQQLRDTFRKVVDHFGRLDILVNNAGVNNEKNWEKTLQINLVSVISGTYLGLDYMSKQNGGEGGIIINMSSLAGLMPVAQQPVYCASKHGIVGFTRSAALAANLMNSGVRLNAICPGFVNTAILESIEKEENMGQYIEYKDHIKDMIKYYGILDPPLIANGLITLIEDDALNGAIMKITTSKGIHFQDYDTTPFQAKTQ
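20 nM HPGD preincubated 15 min at room temperature with compound in 50 mM Tris-HCl pH 8, 0.01% Tween 20. Started with 1 mM NAD+ and 30 uM prostaglandin E2; NADH fluorescence (360/450 nm) read 5 times over 30-s intervals, last minus first.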
HttQ103 aggreg = inhibitors of mutant huntingtin aggregate formation in PC12 cells | Potency, µM (top dose mostly 46.1 µM), for inactives: top-dose activity change, negative = inhibition, hits mostly inhibitors | PC12 HttQ103-GFP aggregates, Acumen cytometry, 40 h | actives 1.1% (n = 220,000) | AID 1688; active = well fitted curve in the direction sought with a large enough effect; inconclusive = small, poorly fitted or top-dose-only effect, or another doubt; inactive = no such curve, though single readings can be large; an effect the other way counts as inactive or inconclusive; note: % is set by controls: 0 for no effect and ±100 for the full control effect; nearly all actives have a fitted effect of over 60% in size
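Steps: seed 1500 PC12 HTTQ103-GFP cells/well; add tebufenozide, 100 nM final; add compound titration; add ATPLite reagent; quantify GFP aggregates by laser scanning cytometry.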
ALDH1A1 block = ALDH1A1 (human) enzyme inhibition; P00352; Purified ALDH1A1, NADH fluorescence, propionaldehyde substrate; Potency, µM (titrated, usually from 75.3 µM), without a hit: top-dose activity, negative = inhibition, most hits filed as inhibitors; actives 7.3% (n = 220,000);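 note: plate controls were no enzyme wells and a reference inhibitor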
Target sequence (P00352 whole entry, looked up): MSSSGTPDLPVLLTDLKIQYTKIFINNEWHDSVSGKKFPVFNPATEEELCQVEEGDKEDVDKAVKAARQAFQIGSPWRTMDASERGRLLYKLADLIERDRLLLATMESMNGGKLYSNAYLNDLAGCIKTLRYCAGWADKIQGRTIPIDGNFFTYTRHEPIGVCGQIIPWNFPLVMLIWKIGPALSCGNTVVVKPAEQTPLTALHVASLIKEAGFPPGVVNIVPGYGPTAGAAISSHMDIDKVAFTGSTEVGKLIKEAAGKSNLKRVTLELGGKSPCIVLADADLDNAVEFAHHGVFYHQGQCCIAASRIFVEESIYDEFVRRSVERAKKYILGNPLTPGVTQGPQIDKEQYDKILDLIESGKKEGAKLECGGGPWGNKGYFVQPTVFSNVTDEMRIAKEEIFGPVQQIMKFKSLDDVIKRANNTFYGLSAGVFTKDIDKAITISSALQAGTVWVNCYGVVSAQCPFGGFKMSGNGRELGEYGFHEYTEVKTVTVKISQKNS
Lamin A splicing = LMNA splicing modulation. HeLa LMNA splicing GFP/RFP minigene ratio, 48 h. Potency, µM (doses to about 46.1 µM), for the others: at the highest dose ratio change, negative = inhibition, actives largely listed as inhibitors. actives 0.01% (n = 200,000); active = well fitted inhibition curve with a large enough effect in the signal ratio, with a control signal flat, not every such curve was filed as active; inconclusive = small, poorly fitted or top-dose-only effect, or effect the other way, or a change in a side signal; the % refers to the signal ratio; note: % is set by controls: 0 for no effect and ±100 for the full control effect
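S3 HeLa stable clones carrying a lamin A-EGFP splicing minigene plus DsRed2 were seeded at 600 cells/well in Opti-MEM with 2% FBS, pin-dosed and incubated 48 h at 37°C. Acumen cytometry (488 nm) gave the GFP/RFP total-intensity ratio.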
HTT ATP protect = Huntington cell model cytoprotection by ATP luminescence | PC12 HTT-Q103 induced, cytoprotection, ATP luminescence, 40 h | Potency, µM (titrated, usually from 56.4 µM), inactives show cytoprotection (ATP increase), most hits filed as activators | actives 0.14% (n = 230,000) | AID 1471; active = well fitted curve in the direction sought with a large enough effect; inconclusive = small, poorly fitted or top-dose-only effect, or another doubt; inactive = no such curve, though single readings can be large; an effect the other way counts as inactive or inconclusive; note: % of control where 0% means no effect; nearly all actives have a fitted effect of over 45% in size
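ATP quantification (ATPlite) reports survival of PC12 cells in which tebufenozide, 100 nM final, switches on Htt exon 1 with 103 glutamines linked to GFP; compounds are titrated.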
* hit, by the source's call; ? = inconclusive; nt = no result given; [ ] = remark or other dose. Unless noted, calls come from the whole dose curve; as a rule, active = well fitted inhibition curve with a large enough effect (not every such curve was filed as active); inconclusive = small, poorly fitted or top-dose-only effect, or another doubt; inactive = no such curve, though single readings can be large or run the other way. Potency is the fitted concentration of half-maximal effect.

SMILES | JMJD2E inh | HPGD inh | HttQ103 aggreg | ALDH1A1 block | Lamin A splicing | HTT ATP protect
Cc1cc(C)cc(N2C(=O)CC(Sc3ccccc3C(=O)O)C2=O)c1 (stereo unspecified) | 0% | nt | 18%[9.22 µM] | nt | nt | 16%[10 µM]
CC1(C)CNC(=O)c2sc(NC(=O)c3ccccc3)nc2C1 | ? | nt | 18% | ? | 1%[9.22 µM] | -49%
CC(C)(C)NC(=O)C(c1ccncc1)N(Cc1cccs1)C(=O)Cn1nnc(-c2cccs2)n1 (stereo unspecified) | ? | -20% | 4% | 4.5µM* | -19% | -21%
COc1ccc(CC(=O)NCc2nc3cccnc3n2Cc2ccc(F)cc2)cc1OC | nt | nt | nt | nt | -12%[46 µM] | nt
Cc1ccc(SCc2noc(C(=O)NC(C)C)c2C(=O)O)cc1C | -13% | -14% | -8% | ? | ? | -4%
Cc1[nH]c2ccccc2c1/C=N/n1cnnc1 | 1% | -13% | -6% | 10% | 3% | -14%[10 µM]
Cn1c(SCC(=O)NCc2cccs2)nnc1-c1cccs1 | 0% | -5% | 6% | 5% | -3% | 11%[0.074 µM]
O=C(Nc1ccc2c(c1)OCO2)c1cc(-c2cccnc2)nc2ccccc12 | -8% | nt | -15% | 7.9µM* | -14%[46 µM] | -40%
Cc1ccsc1/C=C\C1=NCCCN1C | 0%[25.5 µM] | -8% | 22%[20.6 µM] | 5%[20.9 µM] | ? | -17%[17.1 µM]
O=C1NN(c2ccccc2)C(=O)/C1=C/c1ccc(-c2ccc(Cl)c(C(=O)O)c2)o1 | ? | nt | -1% | 13µM* | ? | -33%
C#Cc1ccc([C@@H]2C=C(C(=O)N3CCOCC3)O[C@H](OCC)[C@H]2CCCO)cc1 | 8% | nt | 7%[9.22 µM] | -10% | nt | 16%[10 µM]
COC1C=CO[C@@]2(C)Oc3c(C)c(O)c4c(O)c(c5c(nc6cc(C)ccn65)c4c3C2=O)NC(=O)/C(C)=C\C=CC(C)C(O)[C@@H](C)C(O)C(C)[C@@H](OC(C)=O)C1C (stereo partly specified) | ? | -13% | 4% | -6% | -4% | -23%
O=c1cnc2cnc(N3CCNCC3)nc2n1Cc1ccc(F)cc1 | nt | nt | nt | ? | -2% | 16%
COc1ccc(C)cc1C(=O)CCC(=O)Nc1ccccc1N1CCOCC1 | -22% | -12% | 13µM* | 28µM* | 8% | 17%[10 µM]
COC(=O)[C@@H]1CC[C@H](C)[C@@H](c2ccc(C)cc2)N1C(=O)c1ccc(/C=N\O[C@@H](C)c2cc(-c3c(C)cc(C)cc3C)no2)cc1 | nt | nt | nt | 8%[13.5 µM] | nt | -16%[10 µM]
O=S(=O)(c1cccc2nsnc12)N1CCN(c2ccccc2F)CC1 | 10% | nt | 2%[9.22 µM] | 22µM* | ? | 11%[10 µM]
Cc1nn(-c2ccc3ccccc3c2)c(=O)c2ccccc12 | -11% | nt | -17%[9.22 µM] | 20µM* | 21%[9.22 µM] | -22%[10 µM]
CC(C)c1ccc(NC(=O)c2cnc3sc(N4CCOCC4)nn3c2=O)cc1 | nt | nt | nt | nt | -14%[46 µM] | nt
O=C(Nc1ccc(N2CCOCC2)cc1)c1ccc(S(=O)(=O)N2CCCCC2)cc1 | -9% | nt | -7% | 0.11µM* | 2% | -5%
O=C(c1ccco1)[C@@H]1[C@@H]2C(=O)N(c3ccc(Br)cc3)C(=O)[C@@H]2C2c3ccccc3C=CN21 (stereo partly specified) | -5% | ? | 6% | 11µM* | 10% | -15%
CCc1cccc(CC)c1NC(=S)NCCc1c(C)[nH]c2ccc(C)cc12 | -1% | -11% | 6.3µM* | 14% | ? | nt
CCN(CC)S(=O)(=O)c1ccc(N2CCOCC2)c(NC(=O)c2ccc(F)cc2)c1 | 4% | nt | -9% | ? | -9%[46 µM] | -52%
CCNc1nc(NCC)nc(N/N=C/c2ccc(N(C)C)cc2)n1 | ? | nt | -6% | ? | -16%[9.22 µM] | -46%
O=C(O)CC(CCc1ccccc1)OC1OC(CO)C(O)C(O)C1O (stereo unspecified) | 25µM* | nt | 7%[9.22 µM] | nt | nt | 9%[10 µM]
C#CCCOC(=O)N1C2=NC(C(=O)OC)=C(C(=O)OC)[C@@H]3N(CC#CC)c4ccccc4[C@]23C[C@H]1C(=O)OC | 4%[11.4 µM] | -4% | nt | 7%[13.5 µM] | 6%[9.22 µM] | -7%[10 µM]
SMILES | JMJD2E inh | HPGD inh | HttQ103 aggreg | ALDH1A1 block | Lamin A splicing | HTT ATP protect
CN(CC(=O)N1CCCCCC1)S(=O)(=O)c1ccc(Br)s1 | 8% | 22µM* | 5% | ? | 14% | -9%
CCC(=O)OCN1C(=O)C=CC1=O | nt | ? | nt | 1µM* | nt | -63%[10 µM]
N#C/C(=C\c1ccncc1)c1nc2ccccc2c(=O)[nH]1 | ? | nt | 24% | 7.9µM* | ? | -15%
Cc1ccc(-c2csc(NC(=O)c3cccc(S(=O)(=O)N4CCN(C)CC4)c3)n2)cc1 | 4% | -27% | 11% | 2.5µM* | ? | -8%
CCOc1ccc2nc(NS(=O)(=O)c3ccc4c(c3)n(C)c(=O)n4C)sc2c1 | 4% | 25µM* | 0% | ? | 22% | -15%
COc1cccc(Cn2c(=O)c(-c3cn(C)c4ccccc34)nc3cncnc32)c1 | nt | nt | nt | 0% | ? | -64%
CCC(=O)N1CCc2cc(CNS(=O)(=O)c3c(C)cc(C)cc3C)ccc21 | nt | nt | nt | nt | 8%[46 µM] | nt
CC(C(=O)Nc1ccccc1-c1ccccc1)N1CCN(S(=O)(=O)c2ccccc2)CC1 (stereo unspecified) | 1% | -10% | -7% | ? | 5% | -18%[10 µM]
CC(C)C(=O)Cc1ccc2ccccc2n1 | nt | -3% | nt | 0%[13.5 µM] | nt | 4%[10 µM]
O=S(=O)(Nc1cccc(-c2cn3ccsc3n2)c1)c1ccc(F)cc1 | 6% | -14% | -17% | -4% | ? | -13%
COC(=O)c1cc(COC(=O)c2nc3nccc(C)n3n2)oc1C | -5% | nt | 9% | ? | nt | 19%[10 µM]
CCC(C)NC(=S)N1CCN(Cc2ccccc2)CC1 (stereo unspecified) | 2% | nt | 0.56µM* | 7% | nt | nt
Oc1ccc2ccccc2c1/C=N/Nc1nnc(-c2ncc[nH]2)c2ccccc12 | -23% | -13% | 0.79µM* | 2% | ? | -76%[10 µM]
O=C(CSc1nnc(-c2ccccc2Br)o1)N1CCc2ccccc2C1 | -12% | 25µM* | 12%[9.22 µM] | ? | -8% | -19%[10 µM]
COc1ccc2[nH]c(S(=O)Cc3ncc(C)c(OC)c3C)nc2n1 (stereo unspecified) | nt | nt | 4% | nt | nt | ?
CC1CN=C(N(C(=O)Nc2ccccc2)C(C)C)S1 (stereo unspecified) | 19% | -11% | -17% | 4% | -5% | 41%[10 µM]
O=[N+]([O-])c1ccccc1/C=N/N1CCN(c2ccccn2)CC1 | 7% | -5% | -15% | -3% | 2% | -2%
Cc1cc([N+](=O)[O-])nn1CC(=O)NCCc1c[nH]c2ccccc12 | 3% | nt | -8% | 15% | nt | -20%
Cc1ccc(N=Cc2cc(C)n(C3CCCC3)c2C)cc1 | 6% | -19% | -12% | 8.9µM* | 7% | -12%
CCCNC(=S)NCCN1CCCCC1 | ? | 5% | 1% | 35µM* | -3% | -1%[1.9 µM]
CC(CC(=O)NC1CCCC1)c1ccccc1 (stereo unspecified) | -2% | 2.5µM* | -19% | 1% | -3% | -1%
